These results are taken from PMC7862700, “An all-to-all approach to the identification of sequence-specific readers for epigenetic DNA modifications on cytosine”.

Test in all cases: DAPPL (digital affinity profiling via proximity ligation, sequencing); 10 mM Tris-HCl pH 7.5, 50 mM NaCl, 1 mM DTT, 4% glycerol, room temperature, 30 min; GST-TFs on glutathione beads, 16-mer random dsDNA library, 0.1% formaldehyde crosslink after washing; high values mean tight binding
One test concerns the target T1, FEV (Homo sapiens, UniProt Q99581 1-238).
T1 sequence: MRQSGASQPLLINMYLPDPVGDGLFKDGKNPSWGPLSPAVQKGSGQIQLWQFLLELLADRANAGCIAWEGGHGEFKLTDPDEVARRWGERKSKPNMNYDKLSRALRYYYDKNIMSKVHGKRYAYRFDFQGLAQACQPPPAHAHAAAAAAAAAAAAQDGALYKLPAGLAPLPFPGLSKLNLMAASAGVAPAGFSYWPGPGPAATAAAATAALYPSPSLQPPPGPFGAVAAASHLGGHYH
Conditions: protein: recombinant; tags: N-terminal GST; dsDNA, one strand shown. The essentials: (§1)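 Pools were built from human transcription factors expressed in yeast as GST fusions, captured on glutathione beads and DNA-barcoded, along with a tag-only sample. Incubation with 200 nmole of a 16-mer random double-stranded DNA library lasted 30 min at room temperature in Tris/NaCl/DTT/glycerol buffer, and was followed by washing, 0.1% formaldehyde crosslinking, proximity ligation, PCR amplification and Illumina NextSeq500 sequencing. Binding signal is the quotient of each hexamer's read frequency for a factor and its frequency for the tag-only sample.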

The target of the next test is ETV5 (Homo sapiens, UniProt P41161 1-510). The note with it: protein: recombinant; tags: N-terminal GST; dsDNA, one strand shown. Put shortly:
as §1

The next test concerns the target HSF1 (Homo sapiens, UniProt Q00613 1-529). Conditions: protein: recombinant; tags: N-terminal GST; chain copies: 3; dsDNA, one strand shown. The essentials:
as §1

For another test, the target named is T2, SPIC (Homo sapiens, UniProt Q8N5J4 1-248).
T2 sequence: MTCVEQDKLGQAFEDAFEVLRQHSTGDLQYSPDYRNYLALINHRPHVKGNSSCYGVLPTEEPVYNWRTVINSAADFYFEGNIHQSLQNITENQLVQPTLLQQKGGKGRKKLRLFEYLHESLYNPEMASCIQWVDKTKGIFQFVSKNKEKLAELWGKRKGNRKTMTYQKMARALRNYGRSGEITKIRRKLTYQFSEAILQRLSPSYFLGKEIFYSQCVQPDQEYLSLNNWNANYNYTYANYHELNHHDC
Conditions: protein: recombinant; tags: N-terminal GST; dsDNA, one strand shown. The essentials: as §1

Another test has as its target ELF4 (Homo sapiens, UniProt Q99607 1-663). The note with it: protein: recombinant; tags: N-terminal GST; dsDNA, one strand shown. Put shortly: as §1
A further test deals with T3, ELK4 (Homo sapiens, UniProt P28324-2 1-405).
T3 sequence: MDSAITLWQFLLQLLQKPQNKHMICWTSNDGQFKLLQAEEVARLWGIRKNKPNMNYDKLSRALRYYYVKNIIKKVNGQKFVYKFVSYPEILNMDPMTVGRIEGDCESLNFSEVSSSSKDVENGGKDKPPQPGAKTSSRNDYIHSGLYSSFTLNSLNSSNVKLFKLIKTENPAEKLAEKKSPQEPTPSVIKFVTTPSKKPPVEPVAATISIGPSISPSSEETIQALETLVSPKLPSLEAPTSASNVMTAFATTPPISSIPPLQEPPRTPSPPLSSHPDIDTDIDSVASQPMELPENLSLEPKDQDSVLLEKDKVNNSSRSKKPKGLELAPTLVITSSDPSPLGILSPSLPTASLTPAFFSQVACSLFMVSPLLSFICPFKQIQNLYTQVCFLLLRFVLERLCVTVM
Conditions: protein: recombinant; tags: N-terminal GST; dsDNA, one strand shown. The essentials: as §1

In the next test the target is T4, ETV2 (Homo sapiens, UniProt O00321 1-342).
T4 sequence: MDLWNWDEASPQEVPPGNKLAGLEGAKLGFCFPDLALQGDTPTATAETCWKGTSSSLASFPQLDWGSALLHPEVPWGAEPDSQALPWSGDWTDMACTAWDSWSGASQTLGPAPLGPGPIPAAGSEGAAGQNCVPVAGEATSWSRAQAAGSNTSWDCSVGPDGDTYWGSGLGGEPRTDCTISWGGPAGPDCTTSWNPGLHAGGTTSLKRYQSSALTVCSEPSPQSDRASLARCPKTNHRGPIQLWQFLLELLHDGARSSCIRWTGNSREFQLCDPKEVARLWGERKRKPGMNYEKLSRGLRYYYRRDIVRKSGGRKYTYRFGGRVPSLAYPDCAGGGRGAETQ
The note with it: protein: recombinant; tags: N-terminal GST; dsDNA, one strand shown. The essentials:
as §1

The next test deals with T5, ELF3 (Homo sapiens, UniProt P78545 1-371).
T5 sequence: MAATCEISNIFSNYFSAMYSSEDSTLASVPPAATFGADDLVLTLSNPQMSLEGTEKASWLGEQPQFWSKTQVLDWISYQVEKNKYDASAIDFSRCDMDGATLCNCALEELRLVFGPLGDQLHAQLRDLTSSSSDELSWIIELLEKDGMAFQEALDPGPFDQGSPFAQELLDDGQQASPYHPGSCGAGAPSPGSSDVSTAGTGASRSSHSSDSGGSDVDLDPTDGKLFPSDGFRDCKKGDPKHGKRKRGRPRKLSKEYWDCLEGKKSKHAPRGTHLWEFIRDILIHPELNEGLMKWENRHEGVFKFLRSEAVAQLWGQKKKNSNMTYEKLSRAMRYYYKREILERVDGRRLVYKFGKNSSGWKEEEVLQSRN
The note with it: protein: recombinant; tags: N-terminal GST; dsDNA, one strand shown. Put shortly: as §1

In another test the target is CRX (Homo sapiens, UniProt O43186 1-299). The note with it: protein: recombinant; tags: N-terminal GST; dsDNA, one strand shown. Put shortly: as §1
Sequence of CRX (O43186 whole entry): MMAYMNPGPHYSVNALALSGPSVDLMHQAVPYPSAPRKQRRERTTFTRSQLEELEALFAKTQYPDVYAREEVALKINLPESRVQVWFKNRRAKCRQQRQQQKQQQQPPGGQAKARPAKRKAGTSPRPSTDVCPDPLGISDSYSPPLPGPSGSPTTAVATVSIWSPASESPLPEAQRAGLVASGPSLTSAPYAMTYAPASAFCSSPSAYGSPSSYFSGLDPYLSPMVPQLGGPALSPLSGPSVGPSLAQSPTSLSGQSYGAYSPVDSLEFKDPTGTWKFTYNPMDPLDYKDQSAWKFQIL
The next test concerns the target ETV1 (Homo sapiens, UniProt P50549 1-477). Conditions: protein: recombinant; tags: N-terminal GST; dsDNA, one strand shown. The essentials:
as §1

Another test deals with T6, ERF (Homo sapiens, UniProt P50548 1-548).
T6 sequence: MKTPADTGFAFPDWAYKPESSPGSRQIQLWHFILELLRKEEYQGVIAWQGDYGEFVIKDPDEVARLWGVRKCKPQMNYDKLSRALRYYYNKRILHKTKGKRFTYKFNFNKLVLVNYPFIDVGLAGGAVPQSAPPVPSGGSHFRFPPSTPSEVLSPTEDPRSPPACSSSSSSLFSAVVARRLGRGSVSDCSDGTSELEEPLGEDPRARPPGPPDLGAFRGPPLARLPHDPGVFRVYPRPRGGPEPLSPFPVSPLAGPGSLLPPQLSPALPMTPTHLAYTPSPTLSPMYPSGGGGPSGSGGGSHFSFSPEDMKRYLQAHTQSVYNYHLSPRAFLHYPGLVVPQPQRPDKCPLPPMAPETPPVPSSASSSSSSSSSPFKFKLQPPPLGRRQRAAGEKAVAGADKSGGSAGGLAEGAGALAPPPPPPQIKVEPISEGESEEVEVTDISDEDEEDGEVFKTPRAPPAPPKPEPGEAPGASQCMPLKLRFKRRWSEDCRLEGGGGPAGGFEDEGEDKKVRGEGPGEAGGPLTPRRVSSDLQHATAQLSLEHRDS
The note with it: protein: recombinant; tags: N-terminal GST; dsDNA, one strand shown. The essentials: as §1

The target in another test is T7, ETV3L (Homo sapiens, UniProt Q6ZN32 1-361).
T7 sequence: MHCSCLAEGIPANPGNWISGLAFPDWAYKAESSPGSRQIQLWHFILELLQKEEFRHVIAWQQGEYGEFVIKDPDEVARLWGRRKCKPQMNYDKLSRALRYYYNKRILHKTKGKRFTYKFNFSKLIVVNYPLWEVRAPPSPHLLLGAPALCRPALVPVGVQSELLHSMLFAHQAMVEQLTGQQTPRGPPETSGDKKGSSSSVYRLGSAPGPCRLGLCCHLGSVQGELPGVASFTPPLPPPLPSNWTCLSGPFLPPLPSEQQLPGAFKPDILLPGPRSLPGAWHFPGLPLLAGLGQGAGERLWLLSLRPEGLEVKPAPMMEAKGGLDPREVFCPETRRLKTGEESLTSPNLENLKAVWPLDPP
Conditions: protein: recombinant; tags: N-terminal GST; dsDNA, one strand shown. The essentials: as §1

The target in the next test is T8, ETS2 (Homo sapiens, UniProt P15036 1-469).
T8 sequence: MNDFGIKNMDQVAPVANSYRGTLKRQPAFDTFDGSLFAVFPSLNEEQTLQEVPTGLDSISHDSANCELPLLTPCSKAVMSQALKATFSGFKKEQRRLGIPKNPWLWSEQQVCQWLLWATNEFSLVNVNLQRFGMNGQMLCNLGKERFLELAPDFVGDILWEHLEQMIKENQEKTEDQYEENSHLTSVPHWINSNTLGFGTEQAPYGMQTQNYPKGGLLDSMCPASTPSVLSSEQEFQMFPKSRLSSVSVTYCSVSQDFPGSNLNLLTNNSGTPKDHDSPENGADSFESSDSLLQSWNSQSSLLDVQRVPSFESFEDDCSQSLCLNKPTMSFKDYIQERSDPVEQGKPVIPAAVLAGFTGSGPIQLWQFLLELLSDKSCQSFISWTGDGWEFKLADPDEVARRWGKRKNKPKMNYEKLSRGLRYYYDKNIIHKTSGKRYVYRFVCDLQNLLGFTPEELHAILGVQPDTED
Conditions: protein: recombinant; tags: N-terminal GST; dsDNA, one strand shown. Put shortly:
as §1

In another test the target is T9, SPDEF (Homo sapiens, UniProt O95238 1-335).
T9 sequence: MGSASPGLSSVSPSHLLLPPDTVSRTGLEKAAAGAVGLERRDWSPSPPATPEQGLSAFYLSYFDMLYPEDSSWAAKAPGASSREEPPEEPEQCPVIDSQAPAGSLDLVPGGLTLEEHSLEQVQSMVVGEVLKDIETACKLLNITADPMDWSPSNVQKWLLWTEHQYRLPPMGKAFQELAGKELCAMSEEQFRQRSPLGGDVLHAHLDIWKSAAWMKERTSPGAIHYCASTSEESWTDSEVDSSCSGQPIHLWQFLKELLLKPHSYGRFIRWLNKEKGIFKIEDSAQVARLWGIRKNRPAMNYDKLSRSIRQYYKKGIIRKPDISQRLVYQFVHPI
Conditions: protein: recombinant; tags: N-terminal GST; dsDNA, one strand shown. Put shortly:
as §1

The target of the next test is T10, ETV7 (Homo sapiens, UniProt Q9Y603 1-341).
T10 sequence: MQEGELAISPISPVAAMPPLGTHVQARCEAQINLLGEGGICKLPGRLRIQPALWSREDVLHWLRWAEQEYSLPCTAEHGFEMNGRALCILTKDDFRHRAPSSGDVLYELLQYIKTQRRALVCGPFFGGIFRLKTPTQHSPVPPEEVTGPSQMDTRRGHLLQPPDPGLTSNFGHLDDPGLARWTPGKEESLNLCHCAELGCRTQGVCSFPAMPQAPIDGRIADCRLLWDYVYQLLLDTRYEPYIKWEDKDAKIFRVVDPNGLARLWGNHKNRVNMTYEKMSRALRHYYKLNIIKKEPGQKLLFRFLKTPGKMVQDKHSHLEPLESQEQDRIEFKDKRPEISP
The note with it: protein: recombinant; tags: N-terminal GST; dsDNA, one strand shown. The essentials: as §1

In the next test the target is T11, ELF5 (Homo sapiens, UniProt Q9UKW6-2 1-255).
T11 sequence: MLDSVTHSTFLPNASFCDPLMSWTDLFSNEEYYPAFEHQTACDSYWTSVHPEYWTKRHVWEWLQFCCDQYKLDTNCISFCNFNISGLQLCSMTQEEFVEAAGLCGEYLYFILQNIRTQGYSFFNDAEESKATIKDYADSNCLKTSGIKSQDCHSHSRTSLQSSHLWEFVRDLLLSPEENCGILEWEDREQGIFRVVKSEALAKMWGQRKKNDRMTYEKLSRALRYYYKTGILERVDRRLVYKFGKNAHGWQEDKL
Conditions: protein: recombinant; tags: N-terminal GST; dsDNA, one strand shown. The essentials: as §1

The target in another test is T12, ETV3 (Homo sapiens, UniProt P41162-2 1-143).
T12 sequence: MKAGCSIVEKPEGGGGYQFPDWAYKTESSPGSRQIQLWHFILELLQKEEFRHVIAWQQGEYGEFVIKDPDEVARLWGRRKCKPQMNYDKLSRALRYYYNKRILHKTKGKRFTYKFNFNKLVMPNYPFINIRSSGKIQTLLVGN
The note with it: protein: recombinant; tags: N-terminal GST; dsDNA, one strand shown. The essentials: as §1

The target in another test is ETV6 (Homo sapiens, UniProt P41212 1-452). Conditions: protein: recombinant; tags: N-terminal GST; dsDNA, one strand shown. The essentials:
as §1

Sequence of ETV6 (P41212 whole entry): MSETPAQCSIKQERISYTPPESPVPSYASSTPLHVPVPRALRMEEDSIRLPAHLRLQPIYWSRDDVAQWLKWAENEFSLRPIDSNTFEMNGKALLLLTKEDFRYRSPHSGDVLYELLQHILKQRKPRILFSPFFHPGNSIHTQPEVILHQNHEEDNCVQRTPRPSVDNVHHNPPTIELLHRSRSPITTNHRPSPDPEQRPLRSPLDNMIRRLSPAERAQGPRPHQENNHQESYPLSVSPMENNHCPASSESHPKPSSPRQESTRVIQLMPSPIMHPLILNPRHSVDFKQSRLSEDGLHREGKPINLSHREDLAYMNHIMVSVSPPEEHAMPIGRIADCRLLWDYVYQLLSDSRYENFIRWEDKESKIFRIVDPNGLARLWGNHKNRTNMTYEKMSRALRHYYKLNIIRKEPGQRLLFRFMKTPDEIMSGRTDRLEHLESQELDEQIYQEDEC
Sequence of HSF1 (Q00613 whole entry): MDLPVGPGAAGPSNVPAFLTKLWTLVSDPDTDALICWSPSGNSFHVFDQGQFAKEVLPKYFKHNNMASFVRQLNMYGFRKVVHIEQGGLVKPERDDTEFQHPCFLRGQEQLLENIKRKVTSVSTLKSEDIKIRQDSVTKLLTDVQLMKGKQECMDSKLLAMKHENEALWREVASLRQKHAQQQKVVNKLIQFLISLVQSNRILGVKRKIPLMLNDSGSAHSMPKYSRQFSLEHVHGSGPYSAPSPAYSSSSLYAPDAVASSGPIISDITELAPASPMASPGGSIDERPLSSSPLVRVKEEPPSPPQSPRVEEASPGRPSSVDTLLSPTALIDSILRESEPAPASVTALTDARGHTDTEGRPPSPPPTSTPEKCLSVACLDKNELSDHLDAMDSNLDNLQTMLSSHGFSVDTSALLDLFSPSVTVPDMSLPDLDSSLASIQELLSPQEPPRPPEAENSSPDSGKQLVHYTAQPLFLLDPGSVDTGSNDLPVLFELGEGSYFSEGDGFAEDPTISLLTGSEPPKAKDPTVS
Sequence of ETV5 (P41161 whole entry): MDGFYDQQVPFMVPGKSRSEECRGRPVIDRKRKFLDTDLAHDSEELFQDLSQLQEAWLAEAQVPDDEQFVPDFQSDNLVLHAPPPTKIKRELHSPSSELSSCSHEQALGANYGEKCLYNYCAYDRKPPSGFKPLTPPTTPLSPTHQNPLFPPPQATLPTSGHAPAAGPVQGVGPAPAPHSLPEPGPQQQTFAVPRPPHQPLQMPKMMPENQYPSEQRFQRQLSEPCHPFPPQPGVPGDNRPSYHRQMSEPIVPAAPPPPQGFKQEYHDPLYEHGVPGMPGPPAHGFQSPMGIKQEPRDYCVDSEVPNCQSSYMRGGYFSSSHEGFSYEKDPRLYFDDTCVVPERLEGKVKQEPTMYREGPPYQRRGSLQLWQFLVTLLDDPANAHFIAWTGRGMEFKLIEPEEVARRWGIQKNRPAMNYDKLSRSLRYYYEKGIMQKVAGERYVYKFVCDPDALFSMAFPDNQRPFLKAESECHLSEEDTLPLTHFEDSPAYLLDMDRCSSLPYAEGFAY
Sequence of ELF4 (Q99607 whole entry): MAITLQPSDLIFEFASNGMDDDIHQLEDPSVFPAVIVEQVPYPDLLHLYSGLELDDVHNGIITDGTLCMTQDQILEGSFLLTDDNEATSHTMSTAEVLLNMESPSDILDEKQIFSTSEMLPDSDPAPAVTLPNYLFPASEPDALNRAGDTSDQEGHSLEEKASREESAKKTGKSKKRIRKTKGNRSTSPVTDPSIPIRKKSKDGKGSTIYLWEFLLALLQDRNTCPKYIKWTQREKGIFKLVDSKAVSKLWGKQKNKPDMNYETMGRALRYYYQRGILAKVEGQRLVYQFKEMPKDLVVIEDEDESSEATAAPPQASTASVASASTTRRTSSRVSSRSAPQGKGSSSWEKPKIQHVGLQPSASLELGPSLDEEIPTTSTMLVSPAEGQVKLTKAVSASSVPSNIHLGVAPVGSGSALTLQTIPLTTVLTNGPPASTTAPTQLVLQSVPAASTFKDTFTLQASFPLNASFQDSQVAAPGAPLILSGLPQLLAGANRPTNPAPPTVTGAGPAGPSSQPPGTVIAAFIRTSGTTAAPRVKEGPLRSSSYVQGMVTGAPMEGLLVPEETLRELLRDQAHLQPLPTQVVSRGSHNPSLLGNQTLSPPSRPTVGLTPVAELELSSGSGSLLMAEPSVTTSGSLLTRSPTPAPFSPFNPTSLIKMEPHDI
Sequence of ETV1 (P50549 whole entry): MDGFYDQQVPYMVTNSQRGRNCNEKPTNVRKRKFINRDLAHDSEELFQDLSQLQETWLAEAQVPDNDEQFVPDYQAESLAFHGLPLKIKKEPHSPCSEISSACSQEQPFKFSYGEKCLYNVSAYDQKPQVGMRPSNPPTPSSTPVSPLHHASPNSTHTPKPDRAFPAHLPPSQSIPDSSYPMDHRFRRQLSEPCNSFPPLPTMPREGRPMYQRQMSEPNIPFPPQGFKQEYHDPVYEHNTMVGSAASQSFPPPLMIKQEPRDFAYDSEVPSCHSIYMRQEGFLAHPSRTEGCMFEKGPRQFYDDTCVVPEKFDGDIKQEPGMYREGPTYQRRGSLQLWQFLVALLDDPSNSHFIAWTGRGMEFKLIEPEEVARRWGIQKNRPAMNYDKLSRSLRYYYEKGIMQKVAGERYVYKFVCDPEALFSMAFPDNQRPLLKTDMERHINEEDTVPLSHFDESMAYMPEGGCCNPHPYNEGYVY

On to TCTTAG, for which the binding signal with FEV was 1.16 fold enrichment (6-mer frequency, TF over GST control); with ETV5 it was 1.21 fold enrichment (6-mer frequency, TF over GST control); in the test with HSF1, 1.5 fold enrichment (6-mer frequency, TF over GST control); with SPIC, 1.36 fold enrichment (6-mer frequency, TF over GST control); in the test with ELF4, 1.3 fold enrichment (6-mer frequency, TF over GST control); with ELK4 it was 1.21 fold enrichment (6-mer frequency, TF over GST control). In addition, the binding signal with ETV2 is 1.26 fold enrichment (6-mer frequency, TF over GST control); with ELF3 it was 1.29 fold enrichment (6-mer frequency, TF over GST control); with CRX it was 1.86 fold enrichment (6-mer frequency, TF over GST control); with ETV1, 1.25 fold enrichment (6-mer frequency, TF over GST control); with ERF, 1.21 fold enrichment (6-mer frequency, TF over GST control); with ETV3L, 1.35 fold enrichment (6-mer frequency, TF over GST control). For the same sequence, the binding signal in the test with ETS2 is 1.13 fold enrichment (6-mer frequency, TF over GST control); with SPDEF it was 1.24 fold enrichment (6-mer frequency, TF over GST control); with ETV7, 1.18 fold enrichment (6-mer frequency, TF over GST control); with ELF5, 1.21 fold enrichment (6-mer frequency, TF over GST control); with ETV3, 1.2 fold enrichment (6-mer frequency, TF over GST control); with ETV6 it was 1.19 fold enrichment (6-mer frequency, TF over GST control).
